Inconclusive results are not listed. Unmarked numbers belong to inactive results. Active and inactive are the calls of the source. The call rests on the fitted dose curve; in most records, active means well fitted inhibition curve with a large enough effect; inconclusive means small, poorly fitted or top-dose-only effect; inactive means no such curve, though single readings can be large or run the other way. Where a SMILES comes first, the peptide text is derived from it. The star is where a group is joined. AFC = O=c1cc(C(F)(F)F)c2ccc(N*)cc2o1

Test [1] has as its system Zika virus NS2B-NS3 protease (unlinked complex). Kind of test: Primary screen GU Rhodamine qHTS for Zika virus inhibitors: Unlinked NS2B-NS3 protease assay (AID 1347159). Further: nearly all actives have a fitted effect of over 60% in size. An outline of the steps: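 Percent inhibition came from the 15-min rise in Rhodamine110 fluorescence (1.5 microM substrate, ~15% conversion), normalized to no-inhibitor and no-enzyme wells and Hill-fitted. Unlinked protease, 25 nM, pH 8.0 Tris buffer; compounds up to 114 microM, 15-min preincubation.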
On the technique in general: In qHTS, concentration-response curves come from the screen itself.

The test system of test [2] is Zika virus NS2B-NS3 protease (linked construct). Kind of test: Primary screen NINDS Rhodamine qHTS for Zika virus inhibitors (AID 1347160). Further: nearly all actives have a fitted effect of over 55% in size. An outline of the steps:
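Rhodamine110-peptide cleavage (1.5 µM substrate) by 25 nM linked NS2B-NS3 enzyme at pH 8.0 (Tris, Tween 20), after 15 min RT preincubation with compounds; 15-min fluorescence change normalized to controls and Hill-fitted.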
On the % scale 0 is the no-effect control and ±100 the full control effect.

As for `CC(=O)N[C@@H](CC(C)C)C(=O)N[C@@H](CCC(=O)O)C(=O)N[C@@H](CCC(=O)O)C(=O)N[C@@H](CC(=O)O)C(=O)Nc1ccc2c(C(F)(F)F)cc(=O)oc2c1` (Ac-LEED-{AFC}), the Potency entry in test [1] and in test [2] was “inactive” in each case.
On to `CNC(=O)COC(=O)NCCC1CCN(c2cccc(C)n2)CC1`, for which the Potency entry in test [1] and in test [2] was “inactive” each time.
For the molecule `C=C[C@H]1[C@H](O[C@@H]2O[C@H](CO)[C@@H](O)[C@H](O)[C@H]2O)OC=C(C(=O)OC)[C@H]1C[C@@H]1N[C@H](C(=O)O)Cc2c1[nH]c1ccccc21`, the Potency entry in test [1] and in test [2] was “inactive” each time.
`C=C1CC2C3(C)C(OC(C)=O)CC(=O)OC(C)(C)C3C(O)C(OC(C)=O)C2(C)C2C(=O)OC(C)C(=O)C12C` (stereo not given): the Potency result in test [1] and in test [2] was “inactive” in each case.
Regarding `COC(=O)C1=CO[C@@H](O[C@@H]2O[C@H](CO[C@@H]3O[C@H](COC(=O)/C=C/c4ccc(O)cc4)[C@@H](O)[C@H](O)[C@H]3O)[C@@H](O)[C@H](O)[C@H]2O)[C@@H]2C(CO)=CC[C@H]12`, the Potency entry in test [1] and in test [2] was “inactive” each time.
For the molecule `Oc1ccc([C@H]2COc3cc(O)ccc3C2)cc1`, the Potency entry in test [1] and in test [2] was “inactive” throughout.
As to `CC(C)(O)C1=CCC23COC(C2)C(O)(C(=O)O)CCC13` (stereo not given), the Potency result in test [1] and in test [2] was “inactive” each time.
As to `CC1=C(C)C(=O)OC(C(C)C2C(O)CC3C4C5OC5C5(O)CC(OC6OC(CO)C(O)C(O)C6O)CC(O)C5(C)C4CCC32C)C1` (stereo not given), the Potency result in test [1] and in test [2] was “inactive” throughout.
Take `C=C1CCC2(OC1)OC1CC3C4CC=C5CC(O)CC(O[C@@H]6OC[C@@H](O)[C@H](O)[C@H]6O)C5(C)C4CCC3(C)C1(O)C2C` (stereo not given in full): the Potency result in test [1] and in test [2] was “inactive” throughout.
On to `CC(O)(CC(=O)O)CC(=O)O[C@@H]1[C@@H](O)[C@H](OCCc2ccccc2)O[C@H](CO)[C@H]1O` (stereo not given in full), for which the Potency entry in test [1] and in test [2] was “inactive” in each case.
As for `C[C@@H]1C(=O)O[C@H]2CC34[C@H]5C[C@@H](C(C)(C)C)C36[C@@H](OC(=O)[C@@H]6O)O[C@@]4(C(=O)O5)[C@]21O` (stereo not given in full), the Potency entry in test [1] and in test [2] was “inactive” each time.
As to `CCCn1cnc2c(NCc3ccccc3)nc(N[C@H](CC)CO)nc21`, the Potency result in test [1] and in test [2] was “inactive” each time.
As to `Cn1c(=O)cc(N2CCCC(N)C2)n(Cc2ccccc2C#N)c1=O` (stereo not given), the Potency result in test [1] and in test [2] was “inactive” in each case.
`CC[C@H]1OC(=O)[C@H](C)[C@@H](OC2C[C@@](C)(OC)[C@@H](O)[C@H](C)O2)[C@H](C)[C@@H](OC2O[C@H](C)C[C@H](NC)[C@H]2O)[C@](C)(O)C[C@@H](C)CN(C)[C@H](C)[C@@H](O)[C@]1(C)O` (stereo not given in full): the Potency entry in test [1] and in test [2] was “inactive” throughout.
Take `CO[C@@]12CC3[C@@H]([C@@H](O)[C@@H](OC(C)=O)C4[C@](C)(COC(C)=O)CCC[C@]34C)[C@@H](C)C1=CC(=O)O2` (stereo not given in full): the Potency entry in test [1] and in test [2] was “inactive” each time.
On to `CC(=O)[C@@H]1CC[C@]2(C(=O)O)CC[C@]3(C)C(CCC4[C@@]5(C)CC[C@H](O)C(C)(C)C5CC[C@]43C)C12` (stereo not given in full), for which the Potency entry in test [1] and in test [2] was “inactive” in each case.
As for `COc1c(C)c(C(=O)c2ccc(N)c(C(=O)O)c2)n2ccccc12`, the Potency entry in test [1] and in test [2] was “inactive” each time.
Consider `C=C1C(OC(C)=O)C(=O)C2C(C)(C)C(OC(C)=O)CCC2(C)C1CC(OC(C)=O)/C(C)=C/COC(C)=O` (stereo not given), for which the Potency result in test [1] and in test [2] was “inactive” in each case.
Consider `CCn1nnnc1NCc1ccc(C(C)C)cc1`, for which the Potency result in test [1] and in test [2] was “inactive” throughout.
As to `C=C1CC2C3(C)C(O)CC(=O)C(C)(C)C3C(OC(C)=O)C(OC(C)=O)C2(C)C2C(=O)OC(C)(C(=O)OC)C(=O)C12C` (stereo not given), the Potency result in test [1] and in test [2] was “inactive” throughout.
For the molecule `NCc1c[nH]c(=S)n1C1CCc2c(F)cc(F)cc2C1` (stereo not given), the Potency result in test [1] and in test [2] was “inactive” each time.
Regarding `c1ccc(Cc2ncc3c(n2)CCNCC3)cc1`, the Potency entry in test [1] and in test [2] was “inactive” throughout.
`C=CCc1ccc(O[C@@H]2O[C@H](CO[C@@H]3O[C@H](CO)[C@@H](O)[C@H](O)[C@H]3O)[C@@H](O)[C@H](O)[C@H]2O)c(O)c1`: the Potency result in test [1] and in test [2] was “inactive” each time.
As for `Cn1ccnc1CCOC(c1cc2nccc(C(=O)O)c2[nH]1)c1ccccc1Cl` (stereo not given), the Potency result in test [1] and in test [2] was “inactive” in each case.
As to `C[C@@H]1O[C@@H](O[C@H]2[C@H](O)[C@@H](O)[C@H](OC[C@H]3O[C@@H](OC(=O)[C@]45CCC(C)(C)C[C@H]4C4=CCC6[C@@]7(C)C[C@H](O)[C@H](O[C@@H]8O[C@H](CO)[C@@H](O)[C@H](O)[C@H]8O)[C@@](C)(C(=O)O)C7CC[C@@]6(C)[C@]4(C)CC5)[C@H](O[C@@H]4O[C@H](CO)[C@@H](O)[C@H](O)[C@H]4O)[C@@H](O)[C@@H]3O)O[C@@H]2CO)[C@H](O)[C@H](O)[C@H]1O` (stereo not given in full), the activity change, negative = inhibition is -27.3% [at 19.1 µM] in test [1] and -5.11% [at 10.7 µM] in test [2].

The values above are taken from PubChem BioAssay (NCATS).
